High-throughput results (PubChem)
This is one part of a sample in which hits are shown more often than they occur.
CHX counter = counter-screen hit for Shiga toxin inhibitors, cycloheximide | max response, % | AID 2314 | cell reporter, cycloheximide protein synthesis inhibition counterscreen | 300,000 tested, 12% active; in the data active means max response mostly above about 13%, no sharp cut-off; inactive means mostly below about 14%; further: read at 38.3 µM for the half of the compounds with a filed dose
Marburg entry inh = blocks Marburg virus binding to or entry into cells; Marburg virus pseudotyped entry inhibition, cell reporter; Potency, µM (highest dose often 37.8 µM), hits mostly inhibitors; 300,000 tested, 1.8% active; calls by dose curve; tested in HEK293 cells
Shiga inhibitor = inhibitors of Shiga toxin in Vero cells; inhibition, % at 38.7 µM; AID 2315; Vero cells, Shiga toxin protein synthesis inhibition reporter; 290,000 tested, 9.2% active; in the data active means inhibition mostly above about 28%, no sharp cut-off; inactive means mostly below about 43%
Lassa entry inh = Lassa virus entry inhibition. Lassa virus pseudotype entry inhibition, cell reporter. Potency, µM (series often up to 37.9 µM), usual class: inhibitors. 300,000 tested, 1.2% active. AID 540256; calls by dose curve; tested in HEK293 cells; further: nearly all actives have a fitted effect of over 50% in size
AMA1-RON2 inh = disrupts binding of P. falciparum AMA1 to RON2 | 360,000 tested, 0.2% active | Potency, µM (series often up to 58.2 µM), hits mostly inhibitors | AlphaScreen AMA1-biotinylated RON2 peptide binding; active means well fitted inhibition curve with a large enough effect; inconclusive means small, poorly fitted or top-dose-only effect; inactive means no such curve, though single readings can be large or run the other way; further: nearly all actives have a fitted effect of over 45% in size
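AMA1 (3D7) with his tag at 25 nM final met compounds first, then biotinylated RON2 peptide at 25 nM; detection used donor plus acceptor beads, 10 µg/mL apiece, read by AlphaScreen after 30 min at room temperature.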
Each line names hits and unclear results; the compound was inactive in the other large screens.

CCn1c(C(=O)NCc2ccc(F)cc2)cc2oc3ccccc3c21	Marburg entry inh 3.5µM, Lassa entry inh inconclusive (no result: CHX counter, Shiga inhibitor, AMA1-RON2 inh)
Cc1cccc(NS(=O)(=O)c2ccc(C)c(C(=O)NC3CCN(Cc4ccccc4)CC3)c2)c1	none (no result: CHX counter, Marburg entry inh, Shiga inhibitor, Lassa entry inh)
CCNc1nc(NCC)nc(N/N=C/c2ccc([N+](=O)[O-])o2)n1	Marburg entry inh inconclusive
C=C1N(c2cccc(Cl)c2)C(=O)OC1(C)C	none
CCSc1nnc(NC(=O)c2cccc3ccccc23)s1	none (no result: Marburg entry inh, Lassa entry inh)
O=C(NC1CCCCC1)C(c1ccc(O)c(O)c1)N(C(=O)Cn1nnc2ccccc21)c1cccc(O)c1 (centres undefined)	none
CC1CN(S(=O)(=O)c2cccc(C(=O)NN3CCN(C)CC3)c2)CC(C)O1 (centres undefined)	none
Cc1ccc(S(=O)(=O)Nc2nc(-c3ccc(F)cc3)cs2)cc1	CHX counter 13, Lassa entry inh inconclusive
COc1ccc(OC)c(-c2cc(C(=O)NCc3cccs3)no2)c1	none
COc1cc(-c2nc(-c3cccnc3)no2)cc(OC)c1OC	none
CNc1nc(N/N=C/c2cc3c(cc2[N+](=O)[O-])OCO3)nc(Nc2ccccc2)n1	Marburg entry inh 16µM, Lassa entry inh inconclusive
Cc1ccc(C(=O)n2c(=S)nc3ccccn32)cc1	CHX counter 49, Shiga inhibitor 54 (no result: Marburg entry inh, Lassa entry inh, AMA1-RON2 inh)
CC(C)[C@@H](OCc1ccccc1)[C@H](C)C=NOC[C@@H](O)[C@H]1O[C@@H]2OC(C)(C)O[C@H]2[C@@H]1O	none (no result: CHX counter, Shiga inhibitor, AMA1-RON2 inh)
Cc1cc(CNC(=O)c2cc(COc3ccc(F)c(F)c3)on2)nn1C	CHX counter 46, Shiga inhibitor 64
Cc1ccc(C(=O)CCC(=O)NCc2ccc(Cl)cc2)cc1	Marburg entry inh inconclusive (no result: CHX counter, Shiga inhibitor)
CC(=O)OC[C@H]1O[C@H](CC=NOC[C@@H](O)COCc2ccco2)C=C[C@H]1OC(C)=O	none (no result: CHX counter, Shiga inhibitor, Lassa entry inh, AMA1-RON2 inh)
COc1ccc(NC(=O)Nc2ccc(F)cc2)cn1	CHX counter 29, Shiga inhibitor 34 (no result: Marburg entry inh, Lassa entry inh)
Cc1cc(C)n(C(=O)CCC2COc3ccccc3O2)n1 (centres undefined)	CHX counter 11, Marburg entry inh inconclusive
CCC(C)c1ccc(NC(=O)c2cccnc2)cc1 (centres undefined)	CHX counter 43, Shiga inhibitor 59, Lassa entry inh inconclusive
COc1cc(C(=O)Nc2ccc(C)cn2)c([N+](=O)[O-])cc1OC	none
CCS(=O)(=O)N1CC(=O)N(c2ccccc2C)C(C)(C(=O)NC2CCCCC2)C1 (centres undefined)	none (no result: CHX counter, Marburg entry inh, Shiga inhibitor, AMA1-RON2 inh)
c1cn2cc(CSC3CCCCC3)nc2s1	CHX counter 42, Marburg entry inh inconclusive, Shiga inhibitor 95
COCC(=O)N1CCC(Oc2ccc(C(=O)NC3Cc4ccccc4C3)cc2)CC1	CHX counter 27, Shiga inhibitor 55
CCC(=O)N1c2ccccc2CC1C(=O)NCc1ccc(N(C)C)cc1 (centres undefined)	none (no result: CHX counter, Marburg entry inh, Shiga inhibitor, AMA1-RON2 inh)
Cc1cc(C)cc(C(=O)Nc2ccc(NC(=O)c3cccs3)cc2)c1	Marburg entry inh inconclusive
CCC(C(=O)N1CCN(c2cc(Cl)ccc2C)CC1)n1nc(C)n2c(cc3occc32)c1=O (centres undefined)	Marburg entry inh inconclusive (no result: CHX counter, Shiga inhibitor, AMA1-RON2 inh)
O=C(Nc1ccccc1C(=O)Nc1ccc(Br)cn1)c1cccc([N+](=O)[O-])c1	none (no result: Marburg entry inh, Lassa entry inh)
C/C(=N/NC(=O)c1ccc(C)s1)c1cccnc1	CHX counter 34, Shiga inhibitor 71 (no result: Marburg entry inh, Lassa entry inh)
O=C(/C=C/c1ccncc1)c1ccc(NC(=O)c2ccccc2F)cc1	Marburg entry inh inconclusive, Lassa entry inh inconclusive, AMA1-RON2 inh inconclusive
COc1ccc(N2CCN(C(=O)c3cc4c(s3)-c3ccccc3OC4)CC2)cc1	none (no result: Lassa entry inh)
Cc1ccc(OC(=O)c2cccc(S(=O)(=O)N(C)C)c2)c(-n2nc3ccccc3n2)c1	CHX counter 64, Shiga inhibitor 73
O=C(O)C[C@@H](CNC(=O)COc1ccc2ccc(=O)oc2c1)c1ccc(Cl)cc1	none (no result: Marburg entry inh, Lassa entry inh)
OC1(c2cccc(C(F)(F)F)c2)CCN(c2ncnc3c2[nH]c2ccc(F)cc23)CC1	Marburg entry inh 3.98µM, Lassa entry inh 14.1µM
Cn1c(SCC(=O)NC2CCCCC2)nnc1-c1ccncc1	Marburg entry inh inconclusive
CCOC(=O)c1sc(N(Cc2ccccc2)C(=O)CSc2nnc(C3CC3)n2N)nc1C	CHX counter 17, Shiga inhibitor 79
Cc1ccc(S(=O)(=O)N2CCN(C(C)CC(=O)O)CC2)cc1 (centres undefined)	AMA1-RON2 inh inconclusive (no result: Marburg entry inh, Lassa entry inh)
